From PubChem
Most compounds without a hit are left out; they make up all but 2.1% or so of the library.
ROS inducer – ROS inducers in U2OS cancer cells, primary screen, cell-based, H2DCF-DA fluorescence | U2OS ROS induction | ROS induction (% of piperlongumine), % at 10 µM | 46,000 tested, 2% active | AID 624156, 2012; in the data active = ROS induction above about 79%, passing the limit was not always enough; inconclusive = no clear call, values can overlap the other calls
YB-1 expression – inhibitors of YB-1 gene expression, primary screen, cell-based, fluorescence. U2OS, qRT-PCR YB-1 vs CDIP delta delta Cp, 16 h; stronger effect = higher value; zero = DMSO, each unit about twofold. delta delta Cp (YB-1 minus CDIP) (test concentration not listed). 30,000 tested, 0.37% active;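 active = delta delta Cp rounded down to an integer at or above 3, about 3 SD of DMSO wells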;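 note: higher means less YB-1 transcript or more CDIP transcript relative to DMSO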
Of the large screens only hits and unclear results are named; the others gave an inactive call.

Cc1ccc(-n2nnc3c(SCC(=O)N4CCCC4)ncnc32)cc1	ROS inducer 134 (no result: YB-1 expression)
O=C(NC1CCCCCC1)C1CC1	none (no result: YB-1 expression)
COc1ccc(NC(=O)c2nn(C)c3c2COc2ccccc2-3)cc1	none (no result: YB-1 expression)
C[C@H](CO)N1C[C@H](C)[C@H](CN(C)Cc2ccc(Oc3ccccc3)cc2)Oc2c(NC(=O)Nc3ccc(F)cc3)cccc2C1=O	none
O=C(CCSc1nc(-c2ccccc2)cs1)Nc1ccccc1	ROS inducer 106 (no result: YB-1 expression)
CCCNC(=O)c1cnn(-c2ccccc2)c1-n1cccc1	none (no result: YB-1 expression)
CC(=O)Nc1ccc(NC(=O)CCSc2ccccc2)cc1	none (no result: YB-1 expression)
Cc1cccc(C=Nc2c(C)n(C)n(-c3ccccc3)c2=O)c1	none
CC/C=C\CC1C(=O)C=C/C1=C/CCCCCCC(=O)O (stereo unspecified)	none
C[C@@H]1CN([C@@H](C)CO)C(=O)c2cc(NC(=O)Nc3cccc4ccccc34)ccc2O[C@@H]1CN(C)C(=O)Nc1ccc(C(F)(F)F)cc1	none
NS(=O)(=O)c1ccc(NC(=S)N2CCc3ccccc3C2)cc1	none (no result: YB-1 expression)
C[C@@H]1CCCCO[C@@H](CN(C)Cc2ccc(C(F)(F)F)cc2)[C@@H](C)CN([C@H](C)CO)C(=O)c2cc(NC(=O)c3ccccc3)ccc2O1	none
Cc1cc(C)c(NC(=O)c2cc(S(=O)(=O)N3CCc4ccccc43)ccc2F)c(C)c1	none (no result: YB-1 expression)
Cc1ccc(S(=O)(=O)Nc2cccc3c2O[C@H](CN(C)Cc2ccc(Oc4ccccc4)cc2)[C@@H](C)CN([C@H](C)CO)C3=O)cc1	YB-1 expression 18.9
CCOC(=O)c1ccccc1NC(=O)COc1ccc(C)cc1C(C)(C)C	none (no result: YB-1 expression)
COc1ccc(NC(=O)Nc2ccc3c(c2)C(=O)N([C@H](C)CO)C[C@H](C)[C@@H](CN(C)C(=O)C2CCCCC2)OCCCC[C@@H](C)O3)cc1	ROS inducer 114.2
FC(F)(F)c1cccc(Nc2ncnc3sc4c(c23)CCC4)c1	ROS inducer 116 (no result: YB-1 expression)
COc1ccc([Si](C)(C)[C@@H]2[C@@H](CCO)O[C@]3(C(=O)N(Cc4ccccc4)c4ccc(N5C(=O)c6cccc7cccc5c67)cc43)[C@H]2C)cc1	ROS inducer inconclusive
CC(C)NC(=O)N(C)C[C@@H]1Oc2ccc(NC(=O)Nc3ccccc3)cc2CC(=O)N([C@H](C)CO)C[C@H]1C	none
Cc1cc(C)c(S(=O)(=O)N2CCc3ccccc32)c(C)c1	ROS inducer 105 (no result: YB-1 expression)
C[C@H]1CN([C@@H](C)CO)C(=O)Cc2cc(NS(=O)(=O)c3cn(C)cn3)ccc2O[C@@H]1CN(C)Cc1ccc(Oc2ccccc2)cc1	none
CCc1ccc(NC(=S)Nc2ccccc2C(C)C)cc1	none (no result: YB-1 expression)
Cc1cc(C(=O)Nc2cccc3c2O[C@H](CN(C)Cc2ccc(Oc4ccccc4)cc2)[C@H](C)CN([C@H](C)CO)C3=O)n(C)n1	none
Cc1cccc(C)c1NC(=O)CCCSc1nnnn1-c1ccccc1	none (no result: YB-1 expression)
CCCC1(C(=O)OCC)CC(CSC(=N)N)OC1=O (stereo unspecified)	none (no result: YB-1 expression)
CCOc1cc(CNC23CC4CC(CC(C4)C2)C3)ccc1OCc1cccs1	none (no result: YB-1 expression)
C[C@@H]1CN([C@@H](C)CO)C(=O)c2cc(NC(=O)C3CC3)ccc2O[C@H]1CN(C)C(=O)NC1CCCCC1	YB-1 expression 21
CCC(Oc1ccccc1)C(=O)Nc1sc2c(c1C(N)=O)CCCC2 (stereo unspecified)	none (no result: YB-1 expression)
CC(C)(C)c1nc(-c2ccc(-c3ccon3)s2)no1	none (no result: YB-1 expression)
Cc1cccc(NC(=O)c2cccc(Br)c2)n1	none (no result: YB-1 expression)
COc1ccc(C2C(C(=O)NC3CCCCC3)c3ccccc3C(=O)N2c2ccc(OC)cc2)cc1 (stereo unspecified)	none (no result: YB-1 expression)
CN/C(=C/[N+](=O)[O-])NCCSCc1csc(CN(C)C)n1	YB-1 expression 3.8
C[C@@H]1CCCCO[C@@H](CN(C)C(=O)Nc2cccc3ccccc23)[C@@H](C)CN([C@H](C)CO)C(=O)c2cc(NC(=O)Nc3cccc4ccccc34)ccc2O1	none
COc1ccc(CNC(=O)C2c3ccccc3C(=O)N(C)C2c2cccs2)cc1 (stereo unspecified)	none (no result: YB-1 expression)
C[C@@H]1CN([C@@H](C)CO)C(=O)c2cc(NS(=O)(=O)c3ccc(Cl)cc3)ccc2O[C@@H]1CN(C)Cc1ccccc1	none
CCc1ccc2c(c1)=C(c1sc(N)nc1O)C(=O)N=2	none
COc1ccc(CN(C)C[C@@H]2Oc3c(NC(=O)Nc4ccccc4)cccc3C(=O)N([C@@H](C)CO)C[C@H]2C)cc1	none
CCn1c(=N)c(S(=O)(=O)c2ccccc2)cc2c(=O)n3ccccc3nc21	ROS inducer 94 (no result: YB-1 expression)
Cc1ccc(N2CCN(/N=C\C=C\c3ccccc3)CC2)cc1	none (no result: YB-1 expression)
S=C(Nc1ccccc1)N1CCN(c2ccc3nnc(-c4ccccc4)n3n2)CC1	ROS inducer 240 (no result: YB-1 expression)
CCC(C)(C)NC(=S)Nc1cccc(OC)c1	none
Cc1noc(C)c1NC(=O)Nc1ccc2c(c1)CC(=O)N([C@H](C)CO)C[C@@H](C)[C@@H](CN(C)S(=O)(=O)c1cccs1)O2	ROS inducer 106
COc1ccc(CN(C)C[C@H]2OCCCC[C@@H](C)Oc3ccc(NC(=O)Nc4ccc(OC)cc4)cc3C(=O)N([C@H](C)CO)C[C@@H]2C)cc1	ROS inducer 121.9
CCc1nc2sc3c(NCCc4ccccc4)ncnc3c2c2c1CCCC2	none (no result: YB-1 expression)
CC1=NN(c2ccccc2)C(=O)C1/C=C1\SC(=S)N(CC2CCCO2)C1=O (stereo unspecified)	none (no result: YB-1 expression)
O=C1c2ccccc2NC(c2ccccc2)N1NS(=O)(=O)c1ccccc1 (stereo unspecified)	none (no result: YB-1 expression)
O=C(Nc1nc2ccc(Cl)cc2s1)C1CN(C(c2ccccc2)c2ccccc2)C1	none (no result: YB-1 expression)
C[C@H]1CN([C@@H](C)CO)C(=O)Cc2cc(NS(=O)(=O)c3cn(C)cn3)ccc2O[C@H]1CN(C)S(=O)(=O)c1cn(C)cn1	none
C[C@@H]1CN([C@@H](C)CO)C(=O)c2cccc(NC(=O)Nc3ccccc3)c2O[C@H]1CN(C)Cc1ccc(Oc2ccccc2)cc1	ROS inducer 105
COc1ccccc1Nc1nc(N)nc(CSCCO)n1	ROS inducer 123 (no result: YB-1 expression)
C[C@@H]1CN([C@H](C)CO)C(=O)c2cc(NC(=O)C3CC3)ccc2O[C@H]1CN(C)C(=O)NC1CCCCC1	none
C[C@@H]1CCCCO[C@@H](CN(C)CC2CCCCC2)[C@@H](C)CN([C@H](C)CO)C(=O)c2cc(NC(=O)c3ccccc3)ccc2O1	none
CCOC(=O)c1c(CN(CC)CC)oc2ccc(OC)cc12	none
CCN1C(=O)/C(=C\c2ccc(N(C)C)cc2Cl)OC1=S	ROS inducer 929 (no result: YB-1 expression)
C[C@H](CO)N1C[C@H](C)[C@H](CN(C)C(=O)Nc2ccc(C(F)(F)F)cc2)Oc2ccc(NC(=O)Nc3ccc4c(c3)OCO4)cc2C1=O	ROS inducer 103
